Laboratory results: PubChem BioAssay (NCI)
The panel holds about 83,000 compounds, 20% with a hit somewhere; the sample as a whole holds those more often.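 Single-concentration screen, 48 h exposure, 96-well plates. Endpoint: percent growth. Below 10 = active.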 A number with no mark means an inactive call. Calls of active or inactive are those of the source.

Legend:
Experiment in all cases: NCI-60 one-dose screen, 48 h (100 = growth as untreated, 0 = no growth, -100 = all killed)
NCI-H23 lung = conditions: 10 µM unless noted
NCI-H226 lung = conditions: 10 µM unless noted
NCI-H322M lung = conditions: 10 µM unless noted
HOP-62 NSCLC = conditions: 10 µM unless noted
NCI-H460 lung = conditions: 10 µM unless noted
HOP-92 NSCLC = conditions: 10 µM
NCI-H522 lung = conditions: 10 µM unless noted
A549/ATCC NSCLC = conditions: 10 µM unless noted
786-0 renal = conditions: 10 µM unless noted
DU-145 prostate = conditions: 10 µM unless noted
K-562 leukemia = conditions: 10 µM unless noted
MALME-3M melanoma = conditions: 10 µM unless noted
MDA-MB-231 breast = conditions: 10 µM unless noted
SF-268 CNS = conditions: 10 µM unless noted
SF-295 CNS = conditions: 10 µM unless noted
SF-539 CNS = conditions: 10 µM unless noted
UACC-257 melanoma = conditions: 10 µM unless noted
COLO 205 colon = conditions: 10 µM unless noted
RXF 393 renal = conditions: 10 µM unless noted

Compound | growth (NCI-H23 lung) | growth (NCI-H226 lung) | growth (NCI-H322M lung) | growth (HOP-62 NSCLC) | growth (NCI-H460 lung) | growth (HOP-92 NSCLC) | growth (NCI-H522 lung) | growth (A549/ATCC NSCLC) | growth (786-0 renal) | growth (DU-145 prostate) | growth (K-562 leukemia) | growth (MALME-3M melanoma) | growth (MDA-MB-231 breast) | growth (SF-268 CNS) | growth (SF-295 CNS) | growth (SF-539 CNS) | growth (UACC-257 melanoma) | growth (COLO 205 colon) | growth (RXF 393 renal) [%]
COC(=O)C[Se]C(=O)Cc1c(C)n(C(=O)c2ccc(Cl)cc2)c2ccc(OC)cc12 | 11.5% | 52.8% | 44.7% | 25.4% | 16.3% | 53.2% | 44.8% | 18.7% | 83.3% | 25.6% | 54% | 46.5% | 30.9% | 40.7% | 9.86% (active) | 39.9% | 65.2% |  | 
CC1(C)CC[C@]2(CN)CC[C@]3(C)C(=CC[C@@H]4[C@@]5(C)CCCNC(C)(C)[C@@H]5CC[C@]43C)[C@H]2C1 | 104% | 105% | 99% | 93.9% | 99.5% | 81.2% | 105% | 92.2% | 92.8% | 109% | 3.16% (active) | 102% | 106% | 98.6% | 104% | 99.7% | 117% | 109% | 
COc1cc2c(cc1OC)C(Sc1ccc(C)cc1)c1c(nc(N)c(C#N)c1N)O2 (centres undefined) | -74.1% (active) | -1.22% (active) | -93.9% (active) | -1.58% (active) | -54.9% (active) | -31.8% (active) | -29% (active) | -38% (active) | -78.9% (active) | -83% (active) | 4.48% (active) | -70.7% (active) | -41.4% (active) | -54.5% (active) | -84.1% (active) | -86.3% (active) | -35.2% (active) | -28.5% (active) | 
Cc1ccc(-n2cc(/C=C/C(=O)c3ccc(O)cc3)c(-c3ccc(S(C)(=O)=O)cc3)n2)cc1 | 68.9% | 99.6% | 99.1% | 76% | 80.8% | 110% | 58.9% | 102% | 94.4% | 82.8% | 17.8% | 44.9% | 67.7% | 85.9% | 87.3% | 60.2% | 93.5% | 111% | 
CS(=O)(=O)c1ncc(-c2ccccc2)cn1 | 96% | 101% | 91.2% | 100% | 108% | 104% | 86.4% |  | 109% | 104% | 93.3% | 104% | 99.8% | 101% | 107% | 94.4% | 89.7% | 108% | 106
O=C(O)c1ccc(-n2cc(CNc3cc(F)c(F)c(F)c3)c(-c3ccc(F)cc3)n2)cc1 | 90% | 101% | 98% | 113% | 97.1% | 108% | 90.1% | 77.8% | 109% | 98.3% | 71.1% | 76.5% | 95.4% | 105% | 72.3% | 93.5% | 105% | 131% | 
Cn1ccnc1C(=O)/C=C/c1ccc(NC(=O)c2ccc(F)cc2)cc1 | 13.4% | 45.3% | 46.3% | 64.5% | -19.7% (active) | 47.2% | 17.4% | 34.8% | 22.1% | 9.78% (active) | 15% | 87.8% | 22.1% | 21.8% | 52.5% | -3.29% (active) | 84.2% |  | 
NC(N)=Nc1ccc(Oc2cccc(NC(N)=Nc3ccc(Br)cc3)c2)cn1 | 61.1% | 81.3% | 65.1% | 65.6% | 46.7% | 29% | 46.9% | 53.5% | 68.7% | 80.4% | 52.4% | 69.8% | 76.8% | 28.2% | 44.4% | 48.7% | 77.9% |  | 
CCc1nn2c(C)cc(C)nc2c1Cc1ccc(/C=C/CN2CCN(CCOCCOCCN3CCN(C/C=C/c4ccc(Cc5c(CC)nn6c(C)cc(C)nc56)cc4)CC3)CC2)cc1 | 26.2% | 67.9% | 7.19% (active) | 18.7% | -63.8% (active) | -5.1% (active) | -47.9% (active) | 11.7% | -79.3% (active) | -31.6% (active) | -51.2% (active) | -92.4% (active) | -66.2% (active) | -53.8% (active) | -52.7% (active) | -83.7% (active) | -67.6% (active) | -48.5% (active) | 
